In PubChem BioAssay one finds composite z-score and z-score data, which are given here for five compounds.

The source made the active and inactive calls. Unless noted, how the calls were made is not given here.

Experiment [1] concerns Wnt5a (protein binding on small-molecule microarray). In words: small molecules binding Wnt5a protein – biophysical, small-molecule microarray, 635/667 nm fluorescence, primary screen (AID 1142).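 Further: fluorescence read at 667 nm with signal to noise per printed feature.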 The note with it: 635 nm fluorescence, higher = more signal.
Experiment [2] in a line: ATP-based viability of Huh7 replicon cells – cell-based, CellTiter-Glo luminescence, basal, 48 h, cytotoxicity control for HCV replication inhibitor project, primary screen (AID 1143).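 Further: Huh7 hepatoma cells carrying a hepatitis C replication reporter with no stimulus; test concentration not given here.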 The note with it: higher = more signal, called active from +8 up or from −8 down. On the technique in general: In antiviral work, replicon cells carry a viral genome segment that copies itself.

Experiment [3] can be described thus: Pseudomonas biofilm growth suppression – PAO1 strain, BacTiter-Glo luminescence, LB-PBS, primary screen (AID 1144). The note with it: P. aeruginosa PAO1 biofilm, 12 h, higher = more signal.
Experiment [4] can be described thus: basal CRE-LacZ reporter activity in PC12 – cell-based, unstimulated, primary screen (AID 1145). Conditions: no forskolin, luminescence, 4.5 h, higher = more signal, called active from +8 up or from −8 down.
Experiment [5] is described as follows: forskolin-driven CRE-LacZ activity in PC12 – cell-based, CRE-LacZ reporter, forskolin-stimulated, primary screen (AID 1146).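 Further: PC12 cells with 6xCRE LacZ reporter stimulated by forskolin 10 µM; beta-galactosidase reporter signal reflecting CREB driven transcription.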 Conditions: luminescence, 4.5 h, higher = more signal, called active from +8 up or from −8 down.
Experiment [6] addresses Streptavidin (Streptomyces avidinii) (UniProt P22629). In words: compounds binding control protein streptavidin – biophysical, small-molecule microarray, 635/667 nm fluorescence, artefact control for SMM compound annotation, primary screen (AID 1147).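 Further: signal reflects streptavidin binding to arrayed compounds as a control protein.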 Conditions: higher = more signal.
Experiment [7] is described as follows: probe aInhba binding on compound microarray – biochemical, small-molecule microarray, 635/667 nm fluorescence, primary screen (AID 1148).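 Further: score merges 667nm spot fluorescence with signal-to-noise for antibody binding to printed compounds.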 Conditions: higher = more signal.
For experiment [8], the target named is Torsin-1A (Homo sapiens) (UniProt O14656). In words: TOR1A wild-type binding on microarray – cell lysate, small-molecule microarray, lysate, 635/667 nm, primary screen (AID 1149). Conditions: COS7 hTOR1A-WT lysate, 635 nm fluorescence, higher = more signal.
Torsin-1A (Homo sapiens), sequence (O14656 whole entry, looked up): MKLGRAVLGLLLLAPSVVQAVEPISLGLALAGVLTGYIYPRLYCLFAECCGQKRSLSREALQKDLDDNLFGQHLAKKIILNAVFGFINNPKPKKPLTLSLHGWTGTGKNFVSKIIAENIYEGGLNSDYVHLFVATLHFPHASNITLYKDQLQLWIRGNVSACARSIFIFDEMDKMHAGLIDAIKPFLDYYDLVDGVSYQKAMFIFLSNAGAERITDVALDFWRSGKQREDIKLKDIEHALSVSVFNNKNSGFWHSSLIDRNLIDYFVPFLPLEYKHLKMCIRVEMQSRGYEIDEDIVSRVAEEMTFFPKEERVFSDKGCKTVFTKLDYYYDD
For experiment [9] the target is unchanged. In words: torsin A mutant lysate binding on microarrays – cell lysate, small-molecule microarray, COS7 lysate, 635/667 nm fluorescence, primary screen (AID 1150).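 Further: score pools 667 nm emission and signal to noise measuring lysate protein binding.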 Conditions: COS7 hTOR1A mutant lysate, 635 nm fluorescence, higher = more signal.
The test system of experiment [10] is Sonic hedgehog protein (Shh). The experiment in a line: Sonic hedgehog microarray binding compounds – biochemical, small-molecule microarray, 635/667 nm fluorescence, primary screen (AID 1151).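 Further: Shh protein binding to compounds spotted on small-molecule microarray slides; score combines spot fluorescence intensity with signal-to-noise across triplicate slides.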 The note with it: 635 nm fluorescence, higher = more signal.
Experiment [11] is described as follows: optical density shifts of acrAB sulA E. coli – strain DRC41, OD650, 48 h, E. coli filamentation inducer project, primary screen (AID 1152).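 Further: E. coli MC1000 strain DRC41 lacking acrAB efflux pump and sulA.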 Conditions: higher = more signal, called active from +8 up or from −8 down.
Experiment [12] in a line: probe aLefty1 binding on compound microarray – biochemical, small-molecule microarray, 635/667 nm fluorescence, primary screen (AID 1153).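 Further: score merges spot fluorescence with signal-to-noise ratio from the scanned slide images.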 Conditions: higher = more signal.
The nature of experiment [13]: plasmodial surface anion channel blockers, osmotic lysis – cell-based, P. falciparum Indochina, OD700, 1 h, primary screen (AID 1154). The note with it: P. falciparum Indochina infected RBC osmotic lysis, higher = more signal, called active from +8 up or from −8 down.
Experiment [14] in a line: plasmodial surface anion channel blockers, osmotic lysis – cell-based, P. falciparum Indochina, OD700, 2 h, primary screen (AID 1155).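 Further: lysis reports solute entry through the parasite surface anion channel PSAC.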 Conditions: P. falciparum Indochina infected erythrocytes, higher = more signal, called active from +8 up or from −8 down.
The nature of experiment [15]: changes in parasitized red cell lysis, either direction – P. falciparum Indochina, OD700, 3 h, PSAC antagonist project, primary screen (AID 1156). The note with it: P. falciparum-infected erythrocytes, osmotic lysis, higher = more signal, called active from +8 up or from −8 down.
Experiment [16] can be described thus: plasmodial surface anion channel blockers, osmotic lysis – cell-based, P. falciparum Indochina, OD700, 18 h, primary screen (AID 1157). The note with it: P. falciparum Indochina infected erythrocytes, osmotic lysis OD700, 18 h; higher = more signal, called active from +8 up or from −8 down.
A short description of experiment [17]: S6 kinase pathway phospho-S6 level changes – cell-based, A549, cytoblot, luminescence, serum-stimulated, primary screen (AID 1158).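 Further: serum-stimulated A549 lung adenocarcinoma cells; signal is phosphorylated S6 detected by cytoblot immunostaining with HRP secondary.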 Conditions: 5 h, higher = more signal.
The target in experiment [18] is NADPH oxidase 2 (Homo sapiens) (UniProt P04839). In words: compounds shifting NOX2 Amplex Red fluorescence – cell-based, HEK293-NOX2, PMA-stimulated, NOX inhibitor project, primary screen (AID 1159). Further: test concentration not given here. Conditions: 45 min, higher = more signal, called active from +8 up or from −8 down.
NADPH oxidase 2 (Homo sapiens), sequence (P04839 whole entry, looked up): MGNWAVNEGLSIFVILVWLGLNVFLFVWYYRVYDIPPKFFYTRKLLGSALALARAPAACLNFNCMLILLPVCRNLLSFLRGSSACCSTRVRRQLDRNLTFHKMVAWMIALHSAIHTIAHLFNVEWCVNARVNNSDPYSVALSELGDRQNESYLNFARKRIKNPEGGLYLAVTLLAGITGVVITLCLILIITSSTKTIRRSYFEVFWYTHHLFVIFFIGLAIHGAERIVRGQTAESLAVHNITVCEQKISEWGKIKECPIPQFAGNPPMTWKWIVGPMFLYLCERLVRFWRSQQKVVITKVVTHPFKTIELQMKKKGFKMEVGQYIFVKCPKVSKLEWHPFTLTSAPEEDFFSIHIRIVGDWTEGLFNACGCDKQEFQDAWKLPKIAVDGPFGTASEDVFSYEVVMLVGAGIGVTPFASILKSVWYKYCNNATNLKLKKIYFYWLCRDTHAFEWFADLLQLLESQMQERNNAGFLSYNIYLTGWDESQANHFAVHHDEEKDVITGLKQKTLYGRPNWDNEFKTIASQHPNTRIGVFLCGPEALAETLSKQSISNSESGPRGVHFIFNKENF
Experiment [19] has as its target NADPH oxidase 4 (Homo sapiens) (UniProt Q9NPH5). The experiment in a line: compounds shifting NOX4 Amplex Red fluorescence – cell-based, HEK293-NOX4, tetracycline-induced, NOX inhibitor project, primary screen (AID 1160). The note with it: HEK293-NOX4, Amplex Red H2O2 fluorescence, 45 min; higher = more signal, called active from +8 up or from −8 down.
The target in experiment [20] is NADPH oxidase 5 (Homo sapiens) (UniProt Q96PH1). The experiment in a line: compounds shifting NOX5 Amplex Red fluorescence – cell-based, HEK293-NOX5, NOX inhibitor project, primary screen (AID 1161). Conditions: HEK293-NOX5, ionomycin, 45 min, higher = more signal.
NADPH oxidase 5 (Homo sapiens), sequence (Q96PH1 whole entry, looked up): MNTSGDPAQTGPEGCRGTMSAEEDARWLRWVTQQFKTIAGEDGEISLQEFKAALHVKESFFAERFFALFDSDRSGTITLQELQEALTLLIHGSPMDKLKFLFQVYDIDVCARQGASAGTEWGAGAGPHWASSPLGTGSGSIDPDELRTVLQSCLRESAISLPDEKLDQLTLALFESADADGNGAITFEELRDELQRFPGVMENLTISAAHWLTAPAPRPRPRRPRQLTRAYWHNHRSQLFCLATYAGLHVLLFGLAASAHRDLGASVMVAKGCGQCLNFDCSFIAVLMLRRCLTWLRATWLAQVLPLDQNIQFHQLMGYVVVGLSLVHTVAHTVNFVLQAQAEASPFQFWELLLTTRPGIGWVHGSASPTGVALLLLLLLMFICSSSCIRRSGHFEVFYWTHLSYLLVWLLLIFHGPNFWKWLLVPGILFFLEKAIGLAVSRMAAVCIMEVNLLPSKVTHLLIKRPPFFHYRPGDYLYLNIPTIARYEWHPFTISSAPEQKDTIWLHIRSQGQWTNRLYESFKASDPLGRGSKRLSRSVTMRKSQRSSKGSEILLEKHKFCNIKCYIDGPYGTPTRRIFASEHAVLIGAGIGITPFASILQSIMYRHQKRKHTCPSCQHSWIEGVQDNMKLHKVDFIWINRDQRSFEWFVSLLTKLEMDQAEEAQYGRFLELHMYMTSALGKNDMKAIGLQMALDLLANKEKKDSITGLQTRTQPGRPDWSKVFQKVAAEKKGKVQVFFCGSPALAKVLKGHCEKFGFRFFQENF

NADPH oxidase 4 (Homo sapiens), sequence (Q9NPH5 whole entry, looked up): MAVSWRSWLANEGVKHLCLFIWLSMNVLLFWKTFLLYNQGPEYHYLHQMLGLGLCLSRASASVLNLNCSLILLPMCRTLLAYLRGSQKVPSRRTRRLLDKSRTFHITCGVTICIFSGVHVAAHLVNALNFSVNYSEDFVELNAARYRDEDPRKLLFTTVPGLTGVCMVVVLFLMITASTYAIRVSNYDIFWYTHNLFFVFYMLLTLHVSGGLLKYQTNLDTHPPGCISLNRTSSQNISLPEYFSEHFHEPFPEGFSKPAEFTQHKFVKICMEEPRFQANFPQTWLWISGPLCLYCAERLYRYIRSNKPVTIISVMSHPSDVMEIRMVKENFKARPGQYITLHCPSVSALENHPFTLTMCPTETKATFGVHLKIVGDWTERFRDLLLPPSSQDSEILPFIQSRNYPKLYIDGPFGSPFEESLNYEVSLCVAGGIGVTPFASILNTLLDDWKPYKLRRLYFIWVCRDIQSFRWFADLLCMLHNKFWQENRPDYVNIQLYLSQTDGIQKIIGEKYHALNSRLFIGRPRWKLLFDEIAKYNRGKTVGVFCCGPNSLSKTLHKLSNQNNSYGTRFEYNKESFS
Streptavidin (Streptomyces avidinii), sequence (P22629 whole entry, looked up): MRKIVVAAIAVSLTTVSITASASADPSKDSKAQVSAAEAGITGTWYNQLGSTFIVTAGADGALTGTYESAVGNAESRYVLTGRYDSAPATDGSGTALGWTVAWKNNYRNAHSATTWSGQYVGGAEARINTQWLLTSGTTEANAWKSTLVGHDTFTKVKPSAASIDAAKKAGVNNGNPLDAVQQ

Turning to `CCOC(=O)[C@H](Cc1ccccc1)NC(=O)CCC1CC(OC(=O)NCc2ccc3c(c2)OCO3)CC2(CCCC(COC(=O)NCCOC)O2)O1` (stereo not given in full), the composite z-score was 0.274 in experiment [1]; 0.91 in experiment [6]; -0.016 in experiment [7]; 0.351 with Torsin-1A (Homo sapiens) [8]; 0.291 with Torsin-1A (Homo sapiens) [9]; 1.91 in experiment [10]. Further, the composite z-score in experiment [12] is -0.0428. Also, the z-score in experiment [2] is -3.06 (inactive); in experiment [3] it was -0.212 (inactive); in experiment [4], -0.256 (inactive); in experiment [5], 0.59 (inactive); in [11] it was -0.11 (inactive); in [13] it was -1.89 (inactive). Moreover, the z-score in experiment [14] is -1.39 (inactive); in experiment [15] it was 0.61 (inactive); in experiment [16], -1.67 (inactive); in experiment [17], 2.53; in experiment [18], 0.195 (inactive); in [19], -0.931 (inactive). Moreover, the z-score in experiment [20] was -2.16.

Regarding `CC(CCN1CCCCc2nc(C)c(C)cc21)=NOC[C@@H](O)[C@H]1O[C@@H]2OC(C)(C)O[C@@H]2[C@H]1O`, the composite z-score in [1] is 0.228; in experiment [6], -0.0979; in [7] it was -0.248; with Torsin-1A (Homo sapiens) [8], 0.477; with Torsin-1A (Homo sapiens) [9], 0.296; in experiment [10] it was 1.62. Besides, the composite z-score in [12] is -0.265. In addition, the z-score in experiment [2] is 1.06 (inactive); in [3] it was -0.0386 (inactive); in [4] it was -0.0824 (inactive); in experiment [5], 1.41 (inactive); in [11], -1.25 (inactive); in [13], 0.422 (inactive). In addition, the z-score is 0.726 (inactive) in experiment [14]; 0.637 (inactive) in experiment [15]; 0.244 (inactive) in experiment [16]; -0.67 in experiment [17]; 0.0801 (inactive) in experiment [18]; 0.413 (inactive) in experiment [19]. Moreover, the z-score in [20] was -0.216.

On to `COc1ccc(-c2cnnc(CCCn3ccnc3-c3ccccc3)n2)cc1`, for which the composite z-score in [1] was 0.314; in experiment [6], 0.22; in experiment [7] it was -0.144; in the experiment with Torsin-1A (Homo sapiens) [8], 1.56; with Torsin-1A (Homo sapiens) [9], 1.52; in experiment [10] it was 0.838. Also, in experiment [12], the composite z-score is -0.0576. The z-score in [2] was -4.68 (inactive); in [3] it was -0.459 (inactive); in [4] it was 1.37 (inactive); in [5], -0.631 (inactive); in [11], -0.249 (inactive); in [13] it was 26.2 (active). Also, the z-score in [14] is 9.62 (active); in experiment [15] it was 0.886 (inactive); in experiment [16] it was 0.982 (inactive); in [17], -0.714; in experiment [18], 1.27 (inactive); in experiment [19], -0.372 (inactive). Also, the z-score in experiment [20] is -1.2.

With `CC(C)=CCCC(C)=CCON=C1C[C@@H](O)[C@@H](O)[C@@H]2[C@@H]3C(=O)N([C@@H](C)c4ccccc4)C(=O)[C@@H]3CC[C@@H]12`, the composite z-score in [1] is 0.143; in [6] it was 0.242; in experiment [7] it was -0.121; with Torsin-1A (Homo sapiens) [8], 0.337; with Torsin-1A (Homo sapiens) [9], 1.09; in experiment [10], 0.672. Moreover, the composite z-score in experiment [12] came out at 0.0794. The z-score in [2] was -1.19 (inactive); in experiment [3], 0.491 (inactive); in experiment [4], -0.834 (inactive); in experiment [5], -0.541 (inactive); in experiment [11], -0.0368 (inactive); in experiment [13], 0.336 (inactive). Besides, the z-score in [14] was -0.168 (inactive); in experiment [15] it was -0.291 (inactive); in experiment [16], 0.183 (inactive); in experiment [17], -0.814; in [18], 0.311 (inactive); in [19], -0.0815 (inactive). In experiment [20], the z-score is -0.919.

For `CC(CCC(=O)OC[C@H]1O[C@H](C#Cc2ccccc2)C=C[C@@H]1Oc1ccc(C)cc1)=NOC[C@@H](C)[C@H](OCc1ccccc1)C(C)C`, the composite z-score in [1] was -0.174; in experiment [6], -0.783; in experiment [7] it was -0.128; in the experiment with Torsin-1A (Homo sapiens) [8], -0.705; with Torsin-1A (Homo sapiens) [9] it was -0.28; in experiment [10], 0.0623. Further, the composite z-score in experiment [12] was -0.378. In addition, the z-score in [2] was -0.276 (inactive); in experiment [3], -0.193 (inactive); in experiment [4], -0.399 (inactive); in experiment [5], 0.778 (inactive); in experiment [11], -0.321 (inactive); in [13], 0.551 (inactive). Besides, the z-score was 0.498 (inactive) in experiment [14]; 0.901 (inactive) in experiment [15]; 0.392 (inactive) in [16]; -0.0916 in experiment [17]; 1.21 (inactive) in experiment [18]; 1.16 (inactive) in [19]. The z-score in experiment [20] is 0.919.
